Data reported in PubChem BioAssay AID1053118 (Broad Institute, 2014).
Potency and affinity values are given separately. The source made the active and inactive calls.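 How the source made its calls: active means fitted half-maximal concentration for ATP signal loss at most twice the top valid dose; inconclusive means flat curve between -70 and -30%, or an invalid fit; inactive means flat within ±30%, wrong direction, or potency past limit.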

Assay: HepG2 cell cytotoxicity, dose response, cytotoxicity control, cherry-picks, set 5 (AID 1053118)

In the case of O=C(Nc1ccccc1F)N1C[C@H]2[C@@H](c3ccccc31)[C@@H](CO)N2C(=O)C1CC1, the outcome is reported as “inactive”.
With S=C(NCC1CCCO1)Nc1ccc(Cl)cc1Cl (centres undefined) the outcome was “inactive”.
For Cc1ccc(Nc2nnc(SCc3ccccc3)s2)cc1, the outcome was “inactive”.
For N#C[C@@H]1[C@H](c2ccccc2C2=CCCCC2)[C@@H](CO)N1S(=O)(=O)c1ccccc1, the outcome was “inactive”.
For C[C@@H]1CN([C@H](C)CO)C(=O)c2cccc(NC(=O)Nc3ccc(C(F)(F)F)cc3)c2O[C@H]1CN(C)C(=O)Nc1cccc2ccccc12, the outcome was “inactive”.
With CN(C)C(=O)c1ccc(-c2ccc3c(c2)[C@H]2[C@H](CCN2C(=O)c2ccc(F)cc2)[C@@H](CO)N3C)cc1 the outcome was “inactive”.
With Cc1ccc(-c2nc3ncccc3o2)cc1NC(=O)c1ccco1 the outcome was “inactive”.
For O=C(Nc1nc(-c2ccncc2)cs1)C1COc2ccccc2O1 (centres undefined), the outcome was “inactive”.
With Cc1cccc(NC(=O)Nc2ccc(S(=O)(=O)Nc3onc(C)c3C)cc2)c1 the outcome was “inactive”.
With CN1CCN(C(=O)c2cccc(-c3cnc4cnc(-c5ccccc5Oc5ccccc5)cn34)c2)CC1 the outcome was “inactive”.
With C[C@@H]1CN([C@H](C)CO)C(=O)c2cc(NC(=O)C3CCCCC3)ccc2O[C@@H]1CN(C)Cc1ccc(-c2ccccc2)cc1 the outcome was “inactive”.
In the case of COc1cccc(CNC(=O)CCc2nnc3ccc(NCCCN4CCCC4=O)nn23)c1, the outcome is reported as “inactive”.
For Cc1ccc(S(=O)(=O)N2CC3(C)CN(S(=O)(=O)c4ccc(C)cc4)CC(C)(C2)C3=O)cc1, the outcome was “inactive”.
For C[C@H](CO)N1C[C@H](C)[C@H](CN(C)C(=O)c2cccc(F)c2)Oc2ncc(-c3ccccc3)cc2C1=O, the outcome was “inactive”.
